Measurements taken from PubChem BioAssay (NCI).
The panel holds about 83,000 compounds, 20% with a hit somewhere; the sample as a whole holds those more often.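 96-well plates, one dose, 48 hours. Percent growth reported; active if below 10.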 Active and inactive are the calls of the source.

Assays:
Assay in all cases: NCI-60 one-dose screen, 48 h (100 = growth as untreated, 0 = no growth, -100 = all killed)
NCI-H23 lung = conditions: 10 µM unless noted
NCI-H226 lung = conditions: 10 µM unless noted
NCI-H322M lung = conditions: 10 µM unless noted
HOP-62 NSCLC = conditions: 10 µM unless noted
NCI-H460 lung = conditions: 10 µM unless noted
NCI-H522 lung = conditions: 10 µM unless noted
A549/ATCC NSCLC = conditions: 10 µM unless noted
786-0 renal = conditions: 10 µM unless noted
COLO 205 colon = conditions: 10 µM unless noted
DU-145 prostate = conditions: 10 µM unless noted
K-562 leukemia = conditions: 10 µM unless noted
MALME-3M melanoma = conditions: 10 µM unless noted
MDA-MB-231 breast = conditions: 10 µM unless noted
RXF 393 renal = conditions: 10 µM unless noted
SF-268 CNS = conditions: 10 µM unless noted
SF-295 CNS = conditions: 10 µM unless noted
SF-539 CNS = conditions: 10 µM unless noted
UACC-257 melanoma = conditions: 10 µM unless noted
HOP-92 NSCLC = conditions: 10 µM
M14 melanoma = conditions: 10 µM unless noted

Measured: growth

Oc1ccc(CSc2nnc(-c3ccc(Cl)cc3)n2-c2ccccc2)c2cccnc12
active: NCI-H460 lung 2.03% | SF-295 CNS 4.65%
inactive: NCI-H23 lung 31.2% | NCI-H226 lung 50.9% | NCI-H322M lung 41.6% | HOP-62 NSCLC 16.9% | NCI-H522 lung 36.4% | A549/ATCC NSCLC 26% | 786-0 renal 44.2% | COLO 205 colon 88.9% | DU-145 prostate 38.8% | K-562 leukemia 22.1% | MALME-3M melanoma 29.6% | MDA-MB-231 breast 58.5% | RXF 393 renal 56.3% | SF-268 CNS 30.7% | SF-539 CNS 22% | UACC-257 melanoma 29.3%

N#Cc1c(-c2cccs2)cc(-c2cnccn2)nc1SCC(=O)c1ccc(F)cc1
inactive: NCI-H23 lung 90.6% | NCI-H226 lung 89.3% | NCI-H322M lung 97.8% | HOP-62 NSCLC 76.4% | NCI-H460 lung 103% | HOP-92 NSCLC 76% | A549/ATCC NSCLC 86.6% | 786-0 renal 88.6% | COLO 205 colon 105% | DU-145 prostate 79.5% | K-562 leukemia 87.2% | MALME-3M melanoma 101% | MDA-MB-231 breast 68.7% | RXF 393 renal 62.2% | SF-268 CNS 84.7% | SF-295 CNS 93.6% | SF-539 CNS 76.9% | UACC-257 melanoma 109% | M14 melanoma 116%

C=C(C)[C@@H]1CC[C@]2(C(=O)NCCCCCN(CCC#N)CCC#N)CC[C@]3(C)[C@H](CC[C@@H]4[C@@]5(C)CCC(=O)C(C)(C)[C@@H]5CC[C@]43C)[C@@H]12
inactive: NCI-H23 lung 95.3% | NCI-H226 lung 92.8% | NCI-H322M lung 116% | HOP-62 NSCLC 82.6% | NCI-H460 lung 87.5% | HOP-92 NSCLC 97% | A549/ATCC NSCLC 90.9% | 786-0 renal 92% | COLO 205 colon 111% | DU-145 prostate 96.2% | K-562 leukemia 96.9% | MALME-3M melanoma 119% | MDA-MB-231 breast 107% | RXF 393 renal 58.2% | SF-268 CNS 81.5% | SF-295 CNS 99.6% | SF-539 CNS 101% | UACC-257 melanoma 103% | M14 melanoma 97.6%

Nc1ncc(-c2ccc3ncnc(N4CCc5cc(F)c(Cl)cc54)c3c2)cn1
active: HOP-92 NSCLC -10.9% | 786-0 renal 3.19% | MDA-MB-231 breast 0.108% | RXF 393 renal -47.5% | SF-539 CNS 8.74%
inactive: NCI-H23 lung 31.7% | NCI-H226 lung 20.7% | NCI-H322M lung 23% | HOP-62 NSCLC 19.6% | NCI-H460 lung 23% | COLO 205 colon 39.9% | DU-145 prostate 10.8% | K-562 leukemia 34.6% | MALME-3M melanoma 33.6% | SF-268 CNS 16.9% | SF-295 CNS 13.2% | UACC-257 melanoma 50.6% | M14 melanoma 33.8%

COc1cc(Nc2c(C#N)cnn3cc(-c4cnn(CC(C)(C)O)c4)cc23)ccc1Cl
inactive: NCI-H23 lung 41.4% | NCI-H226 lung 42.1% | NCI-H322M lung 41.9% | HOP-62 NSCLC 45.6% | NCI-H460 lung 59.7% | NCI-H522 lung 15% | A549/ATCC NSCLC 52.4% | 786-0 renal 34.7% | COLO 205 colon 75.9% | DU-145 prostate 47.6% | K-562 leukemia 12.9% | MALME-3M melanoma 67.5% | MDA-MB-231 breast 65.4% | SF-268 CNS 56.5% | SF-295 CNS 63% | UACC-257 melanoma 81.7%
active: RXF 393 renal -20.3% | SF-539 CNS 8.69%

O=C(/C=C/c1ccc(F)cc1)c1ccc(O)cc1
inactive: NCI-H23 lung 95.6% | NCI-H226 lung 105% | NCI-H322M lung 121% | HOP-62 NSCLC 107% | NCI-H460 lung 103% | NCI-H522 lung 90.1% | A549/ATCC NSCLC 92.2% | 786-0 renal 95.2% | COLO 205 colon 112% | DU-145 prostate 95.5% | K-562 leukemia 58.7% | MALME-3M melanoma 118% | MDA-MB-231 breast 100% | RXF 393 renal 105% | SF-268 CNS 101% | SF-295 CNS 104% | SF-539 CNS 93.7% | UACC-257 melanoma 95.5%

N/C(=N\C(N)=N\c1nc2ccccc2s1)c1ccncc1Cl
inactive: NCI-H23 lung 33.9% | NCI-H226 lung 67.8% | NCI-H322M lung 80.6% | HOP-62 NSCLC 51.6% | NCI-H460 lung 23.4% | NCI-H522 lung 18.4% | A549/ATCC NSCLC 71% | 786-0 renal 42.7% | COLO 205 colon 50.4% | DU-145 prostate 45.7% | K-562 leukemia 17.1% | MALME-3M melanoma 45.7% | MDA-MB-231 breast 45% | SF-268 CNS 52.6% | UACC-257 melanoma 79.7% | M14 melanoma 32.4%
active: RXF 393 renal 8.87% | SF-295 CNS -22.2% | SF-539 CNS 7.8%

Cc1ccc2c(c1)C(=O)/C(=C/c1cccc(F)c1)S2
inactive: NCI-H23 lung 101% | NCI-H226 lung 88.5% | NCI-H322M lung 98.2% | HOP-62 NSCLC 109% | NCI-H460 lung 105% | NCI-H522 lung 93.2% | A549/ATCC NSCLC 107% | 786-0 renal 103% | COLO 205 colon 112% | DU-145 prostate 111% | K-562 leukemia 90.7% | MALME-3M melanoma 97.9% | MDA-MB-231 breast 99.8% | RXF 393 renal 96.6% | SF-268 CNS 101% | SF-295 CNS 105% | SF-539 CNS 100% | UACC-257 melanoma 103% | M14 melanoma 109%
